Measured values: the supplement of paper PMC10849652
Of roughly 7,900 targets only a part is listed; those with a hit were picked by preference. About 0.6% of all pairs of compound and target were hits. A number with no mark means an inactive call.

Legend:
Experiment in all cases: log2 fold change, soluble protein after heating vs DMSO (PISA); higher = thermal stabilisation; K562 cells, 10 uM, 30 min; active = over 0.2 and 3.5 SD of the protein, either way, in both replicates (recomputed)
[1] = compound: CN1CCN(CCOc2cc(OC3CCOCC3)c3c(Nc4c(Cl)ccc5c4OCO5)ncnc3c2)CC1 [saracatinib]
In short: (§1)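 Aliquots of K562 cells (2×10^6 cells/mL) treated with 10 μM compound for 30 min were heated for 3 min over 48°C-58°C. After pooling and extraction in PBS with 0.5% NP-40 at 4°C, soluble protein from a 21,000xg, 90 min spin was quantified by TMTpro 16plex LC-MS/MS with channel sums equalised. Thermal stability is expressed against control samples, from duplicates, as a log2 fold change.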

[2] = compound: CN1CCN(c2nc(C3=C(c4c[nH]c5ccccc45)C(=O)NC3=O)c3ccccc3n2)CC1 [sotrastaurin]
In short: as §1

[3] = compound: CN1CC[C@H](c2c(O)cc(O)c3c(=O)cc(-c4ccccc4Cl)oc23)[C@H](O)C1 [alvocidib]
In short: as §1

[4] = compound: CN1CCc2c(c3ccccc3n2Cc2ccc(C(=O)NO)cc2)C1 [Tubastatin A]
In short: as §1

[5] = compound: CNC(=O)C1=CC=CC=C1NC2=NC(=NC=C2Cl)NC3=C(C=C(C=C3)N4CCOCC4)OC
In short: as §1

[6] = compound: CNC(=O)c1ccc(Nc2ncc(C(F)(F)F)c(NCc3nccnc3N(C)S(C)(=O)=O)n2)cc1 [defactinib]
In short: as §1

[7] = compound: CNCc1ccc(-c2[nH]c3cc(F)cc4c3c2CCNC4=O)cc1 [rucaparib]
In short: as §1

[8] = compound: CNc1nc(-c2ccc3c(N)n[nH]c3c2)cc(N2C[C@@H](C(=O)NC3CCCCC3)CC[C@H]2C)n1
In short: as §1

[9] = compound: COC(=O)N[C@@H](C)CNc1nccc(-c2cn(C(C)C)nc2-c2cc(Cl)cc(NS(C)(=O)=O)c2F)n1 [encorafenib]
In short: as §1

[10] = compound: COC(=O)[C@H](CCSC)NC(=O)C1=C(C=C(C=C1)NC[C@H](CS)N)C2=CC=CC=C2
In short: as §1

Target: TNNC2 (UniProt P02585)
Chain of UniProt P02585 (P02585 whole entry, looked up): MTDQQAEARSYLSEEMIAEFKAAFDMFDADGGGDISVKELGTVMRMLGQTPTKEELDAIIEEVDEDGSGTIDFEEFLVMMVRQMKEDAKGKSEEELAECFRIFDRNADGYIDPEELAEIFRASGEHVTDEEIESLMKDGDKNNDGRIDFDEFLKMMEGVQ
- log2 fold change [1]: 0.007
- log2 fold change [2]: 0.095
- log2 fold change [3]: -0.009
- log2 fold change [4]: -0.139
- log2 fold change [5]: -0.035
- log2 fold change [6]: 0.012
- log2 fold change [7]: -0.025
- log2 fold change [8]: -0.056
- log2 fold change [9]: -0.049
- log2 fold change [10]: 0.037

Target: TNPO3 (UniProt Q9Y5L0)
Chain of UniProt Q9Y5L0 (Q9Y5L0 whole entry, looked up): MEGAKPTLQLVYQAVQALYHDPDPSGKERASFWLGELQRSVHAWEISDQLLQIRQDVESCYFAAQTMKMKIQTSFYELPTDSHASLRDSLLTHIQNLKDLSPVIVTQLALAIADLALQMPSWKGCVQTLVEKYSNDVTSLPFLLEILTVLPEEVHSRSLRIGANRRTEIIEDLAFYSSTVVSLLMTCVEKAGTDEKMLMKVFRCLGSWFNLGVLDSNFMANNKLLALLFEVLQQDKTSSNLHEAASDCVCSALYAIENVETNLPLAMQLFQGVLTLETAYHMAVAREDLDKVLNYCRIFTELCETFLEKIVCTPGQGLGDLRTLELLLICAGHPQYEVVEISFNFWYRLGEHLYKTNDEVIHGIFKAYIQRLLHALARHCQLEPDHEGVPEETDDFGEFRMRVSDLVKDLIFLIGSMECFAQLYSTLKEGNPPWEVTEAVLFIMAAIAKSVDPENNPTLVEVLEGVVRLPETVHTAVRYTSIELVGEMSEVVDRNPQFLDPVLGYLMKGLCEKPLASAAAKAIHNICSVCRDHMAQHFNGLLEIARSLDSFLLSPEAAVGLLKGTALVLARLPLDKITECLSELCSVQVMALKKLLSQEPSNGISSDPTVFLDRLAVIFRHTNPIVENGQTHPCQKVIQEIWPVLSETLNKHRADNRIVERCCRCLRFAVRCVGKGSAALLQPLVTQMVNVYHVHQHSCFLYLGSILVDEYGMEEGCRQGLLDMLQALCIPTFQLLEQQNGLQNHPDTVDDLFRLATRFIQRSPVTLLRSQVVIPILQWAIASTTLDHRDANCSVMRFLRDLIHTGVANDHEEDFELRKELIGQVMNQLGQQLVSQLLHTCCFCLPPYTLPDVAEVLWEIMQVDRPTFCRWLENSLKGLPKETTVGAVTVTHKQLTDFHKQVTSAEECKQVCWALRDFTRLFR
- log2 fold change [1]: 0.034
- log2 fold change [2]: -0.075
- log2 fold change [3]: -0.114
- log2 fold change [4]: -0.03
- log2 fold change [5]: -0.011
- log2 fold change [6]: -0.067
- log2 fold change [7]: 0
- log2 fold change [8]: -0.013
- log2 fold change [9]: 0.032
- log2 fold change [10]: -0.003

Target: UGDH (UniProt O60701)
Chain of UniProt O60701 (O60701 whole entry, looked up): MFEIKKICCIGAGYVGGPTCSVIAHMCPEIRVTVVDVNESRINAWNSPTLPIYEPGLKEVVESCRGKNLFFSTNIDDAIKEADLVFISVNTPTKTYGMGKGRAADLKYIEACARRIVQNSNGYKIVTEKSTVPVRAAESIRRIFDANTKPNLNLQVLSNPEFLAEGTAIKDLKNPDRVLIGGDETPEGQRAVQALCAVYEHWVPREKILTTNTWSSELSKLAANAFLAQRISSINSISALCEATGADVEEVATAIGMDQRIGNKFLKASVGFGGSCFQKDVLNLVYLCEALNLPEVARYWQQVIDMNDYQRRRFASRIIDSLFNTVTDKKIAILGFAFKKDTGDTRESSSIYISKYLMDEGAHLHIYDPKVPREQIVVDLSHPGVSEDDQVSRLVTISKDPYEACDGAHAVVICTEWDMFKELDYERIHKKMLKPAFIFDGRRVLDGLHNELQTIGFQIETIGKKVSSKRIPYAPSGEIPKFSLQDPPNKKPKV
- log2 fold change [1]: -0.036
- log2 fold change [2]: -0.284 (active)
- log2 fold change [3]: -0.273
- log2 fold change [4]: 0.004
- log2 fold change [5]: -0.085
- log2 fold change [6]: -0.209
- log2 fold change [7]: -0.089
- log2 fold change [8]: 0.074
- log2 fold change [9]: 0.087
- log2 fold change [10]: -0.038

Target: TNPO1 (UniProt Q92973)
- log2 fold change [1]: 0.034
- log2 fold change [2]: -0.062
- log2 fold change [3]: -0.141
- log2 fold change [4]: -0.064
- log2 fold change [5]: -0.013
- log2 fold change [6]: -0.123
- log2 fold change [7]: -0.04
- log2 fold change [8]: 0.009
- log2 fold change [9]: 0.029
- log2 fold change [10]: 0.006

Target: UPF3B (UniProt Q9BZI7)
Chain of UniProt Q9BZI7 (Q9BZI7 whole entry, looked up): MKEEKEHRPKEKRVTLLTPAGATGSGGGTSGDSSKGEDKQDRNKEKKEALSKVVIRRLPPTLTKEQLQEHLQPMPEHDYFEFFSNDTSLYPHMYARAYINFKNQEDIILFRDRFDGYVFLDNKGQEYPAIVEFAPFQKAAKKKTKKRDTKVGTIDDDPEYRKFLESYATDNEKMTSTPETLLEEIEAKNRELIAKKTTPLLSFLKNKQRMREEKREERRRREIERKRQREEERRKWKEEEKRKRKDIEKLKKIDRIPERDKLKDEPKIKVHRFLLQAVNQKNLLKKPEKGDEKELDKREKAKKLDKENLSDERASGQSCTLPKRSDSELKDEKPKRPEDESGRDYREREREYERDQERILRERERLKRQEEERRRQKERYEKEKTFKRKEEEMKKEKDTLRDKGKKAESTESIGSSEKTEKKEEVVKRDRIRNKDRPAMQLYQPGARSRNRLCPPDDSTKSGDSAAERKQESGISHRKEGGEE
- log2 fold change [1]: -0.099
- log2 fold change [2]: 0.002
- log2 fold change [3]: 0.423
- log2 fold change [4]: 0.114
- log2 fold change [5]: 0.045
- log2 fold change [6]: 0.413
- log2 fold change [7]: 0.286
- log2 fold change [8]: 0.035
- log2 fold change [9]: 0.108
- log2 fold change [10]: 0.007

Target: TRMT10A (UniProt Q8TBZ6)
Chain of UniProt Q8TBZ6 (Q8TBZ6 whole entry, looked up): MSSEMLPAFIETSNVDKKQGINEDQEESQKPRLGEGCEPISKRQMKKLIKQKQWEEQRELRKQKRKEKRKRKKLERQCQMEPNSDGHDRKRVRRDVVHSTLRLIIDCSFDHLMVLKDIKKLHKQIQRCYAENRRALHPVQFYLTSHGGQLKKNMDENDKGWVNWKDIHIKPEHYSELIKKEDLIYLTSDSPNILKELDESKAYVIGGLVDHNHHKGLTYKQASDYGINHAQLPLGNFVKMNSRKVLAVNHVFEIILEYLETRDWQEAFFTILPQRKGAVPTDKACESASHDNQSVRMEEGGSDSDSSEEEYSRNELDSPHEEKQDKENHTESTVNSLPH
- log2 fold change [1]: -0.028
- log2 fold change [2]: -0.024
- log2 fold change [3]: -0.12
- log2 fold change [4]: -0.038
- log2 fold change [5]: 0.054
- log2 fold change [6]: -0.06
- log2 fold change [7]: 0.016
- log2 fold change [8]: 0.032
- log2 fold change [9]: 0.026
- log2 fold change [10]: 0.036

Target: WNK1 isoform 7 (UniProt Q9H4A3)
Chain of UniProt Q9H4A3 (Q9H4A3 whole entry, looked up): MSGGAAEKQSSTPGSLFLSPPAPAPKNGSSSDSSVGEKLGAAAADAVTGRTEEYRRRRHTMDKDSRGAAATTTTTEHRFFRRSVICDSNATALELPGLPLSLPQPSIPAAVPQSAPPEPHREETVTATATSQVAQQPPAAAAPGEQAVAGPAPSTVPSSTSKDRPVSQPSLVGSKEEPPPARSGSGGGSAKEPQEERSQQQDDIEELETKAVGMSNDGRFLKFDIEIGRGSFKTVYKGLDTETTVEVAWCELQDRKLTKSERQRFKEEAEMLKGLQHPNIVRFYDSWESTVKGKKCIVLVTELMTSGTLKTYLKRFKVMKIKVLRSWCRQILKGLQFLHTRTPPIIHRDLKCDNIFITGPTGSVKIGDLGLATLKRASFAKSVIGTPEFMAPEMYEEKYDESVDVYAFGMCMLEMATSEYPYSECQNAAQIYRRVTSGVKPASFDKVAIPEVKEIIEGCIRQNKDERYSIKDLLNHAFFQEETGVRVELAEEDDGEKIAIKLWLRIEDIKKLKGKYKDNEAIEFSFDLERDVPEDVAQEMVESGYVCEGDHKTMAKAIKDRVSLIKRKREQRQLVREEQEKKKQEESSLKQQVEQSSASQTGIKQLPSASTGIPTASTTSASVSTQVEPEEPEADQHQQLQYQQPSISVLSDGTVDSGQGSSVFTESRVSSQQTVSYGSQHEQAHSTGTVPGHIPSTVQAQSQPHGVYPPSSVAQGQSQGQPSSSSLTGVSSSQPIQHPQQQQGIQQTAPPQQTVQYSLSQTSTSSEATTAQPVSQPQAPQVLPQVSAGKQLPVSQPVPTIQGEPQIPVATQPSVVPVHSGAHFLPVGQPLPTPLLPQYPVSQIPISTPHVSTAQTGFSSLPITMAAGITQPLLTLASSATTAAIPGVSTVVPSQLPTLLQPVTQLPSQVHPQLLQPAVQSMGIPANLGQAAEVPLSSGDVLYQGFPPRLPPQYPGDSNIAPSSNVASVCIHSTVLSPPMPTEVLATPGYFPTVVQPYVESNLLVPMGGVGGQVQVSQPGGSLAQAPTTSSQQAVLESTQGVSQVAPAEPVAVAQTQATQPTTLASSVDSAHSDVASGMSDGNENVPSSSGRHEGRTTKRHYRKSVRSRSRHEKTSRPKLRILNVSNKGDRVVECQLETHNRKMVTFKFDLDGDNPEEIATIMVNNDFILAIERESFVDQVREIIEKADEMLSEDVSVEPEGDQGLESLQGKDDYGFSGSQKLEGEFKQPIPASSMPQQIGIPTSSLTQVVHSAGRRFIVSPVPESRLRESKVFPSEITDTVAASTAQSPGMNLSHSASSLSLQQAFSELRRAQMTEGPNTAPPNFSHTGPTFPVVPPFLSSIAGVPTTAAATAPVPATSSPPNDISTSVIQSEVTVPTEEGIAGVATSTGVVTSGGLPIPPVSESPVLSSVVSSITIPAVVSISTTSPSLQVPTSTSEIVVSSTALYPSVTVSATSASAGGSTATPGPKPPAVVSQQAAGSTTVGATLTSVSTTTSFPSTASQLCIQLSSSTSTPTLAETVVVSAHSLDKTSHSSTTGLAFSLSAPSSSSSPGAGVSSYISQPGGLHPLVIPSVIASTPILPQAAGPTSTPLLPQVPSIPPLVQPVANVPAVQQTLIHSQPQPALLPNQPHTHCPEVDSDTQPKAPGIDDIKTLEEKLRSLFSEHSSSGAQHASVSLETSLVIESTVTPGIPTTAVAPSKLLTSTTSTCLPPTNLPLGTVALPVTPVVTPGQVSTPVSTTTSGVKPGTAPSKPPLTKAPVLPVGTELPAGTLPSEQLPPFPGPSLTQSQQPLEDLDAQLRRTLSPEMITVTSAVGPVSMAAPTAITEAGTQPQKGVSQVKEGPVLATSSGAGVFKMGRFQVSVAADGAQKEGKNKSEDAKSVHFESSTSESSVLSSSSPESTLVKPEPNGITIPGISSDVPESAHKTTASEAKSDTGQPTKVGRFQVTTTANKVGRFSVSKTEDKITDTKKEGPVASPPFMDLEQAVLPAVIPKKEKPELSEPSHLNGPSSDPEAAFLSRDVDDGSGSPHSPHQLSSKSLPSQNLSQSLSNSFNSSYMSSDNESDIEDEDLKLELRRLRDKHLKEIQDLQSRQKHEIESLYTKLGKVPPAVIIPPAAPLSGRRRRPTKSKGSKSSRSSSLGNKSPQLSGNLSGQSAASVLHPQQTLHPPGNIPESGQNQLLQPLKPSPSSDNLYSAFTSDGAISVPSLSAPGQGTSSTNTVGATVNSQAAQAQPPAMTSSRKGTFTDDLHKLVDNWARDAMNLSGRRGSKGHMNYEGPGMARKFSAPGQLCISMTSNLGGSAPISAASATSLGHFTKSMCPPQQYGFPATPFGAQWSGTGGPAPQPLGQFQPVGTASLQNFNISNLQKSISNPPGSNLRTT
- log2 fold change [1]: 0.022
- log2 fold change [2]: 0.003
- log2 fold change [3]: -0.007
- log2 fold change [4]: -0.005
- log2 fold change [5]: -0.047
- log2 fold change [6]: 0.003
- log2 fold change [7]: 0.013
- log2 fold change [8]: -0.035
- log2 fold change [9]: 0.012
- log2 fold change [10]: 0.006
